Screens: PubChem BioAssay, National Center for Advancing Translational Sciences (NCATS)
An excerpt weighted towards active compounds, which were near 11% of everything screened.
ALDH1A1 block = blocks purified human ALDH1A1 activity. P00352. Purified ALDH1A1, NADH fluorescence, propionaldehyde substrate. Potency, µM (highest dose often 75.3 µM), without a hit: top-dose activity, negative = inhibition, actives largely listed as inhibitors. 220,000 tested, 7.3% active. AID 1030; active = well fitted inhibition curve with a large enough effect, not every such curve was filed as active; inconclusive = small, poorly fitted or top-dose-only effect, or another doubt; inactive = no such curve, though single readings can be large or run the other way;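 also: potency is read from the fitted curve at half-maximal effect; plate controls were no enzyme wells and a reference inhibitor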
Target sequence (P00352 whole entry, looked up): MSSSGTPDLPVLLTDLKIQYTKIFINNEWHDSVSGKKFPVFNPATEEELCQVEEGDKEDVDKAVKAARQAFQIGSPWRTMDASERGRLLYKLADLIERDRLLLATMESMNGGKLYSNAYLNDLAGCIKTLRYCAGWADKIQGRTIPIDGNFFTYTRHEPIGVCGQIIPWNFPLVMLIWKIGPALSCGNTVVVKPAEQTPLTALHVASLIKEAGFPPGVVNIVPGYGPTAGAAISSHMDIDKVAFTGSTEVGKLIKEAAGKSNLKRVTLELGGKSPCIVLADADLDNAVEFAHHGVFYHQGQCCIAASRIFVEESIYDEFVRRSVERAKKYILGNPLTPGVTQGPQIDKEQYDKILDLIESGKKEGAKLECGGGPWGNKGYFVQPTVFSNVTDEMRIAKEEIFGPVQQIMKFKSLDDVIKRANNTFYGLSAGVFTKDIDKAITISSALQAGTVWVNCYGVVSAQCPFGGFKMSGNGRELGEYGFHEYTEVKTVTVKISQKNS
CBFb RUNX1 block = inhibitors of human CBF-beta and RUNX1 interaction; Potency, µM (doses to about 59.8 µM), without a hit: at the top dose activity, negative = inhibition, usual class: inhibitors; Q01196+Q13951; AlphaScreen CBFb-His/RUNX1-biotin binding, biochemical; AID 1477; 230,000 tested, under 10 active; also: % of control where 0% means no effect
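AlphaScreen proximity signal reports loss of binding between His-tagged CBF-beta and biotin-labelled RUNX1, each at 30 nM. Proteins are pre-associated for 20 minutes, compounds added for 15 minutes, then beads for 90 minutes, all at ambient temperature.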
HttQ103 aggreg = mutant huntingtin aggregation inhibition. PC12 HttQ103-GFP aggregates, Acumen cytometry, 40 h. Potency, µM (top dose mostly 46.1 µM), without a hit: at the top dose activity change, negative = inhibition, hits mostly inhibitors. 220,000 tested, 1.1% active. AID 1688; also: potency is read from the fitted curve at half-maximal effect; % is scaled to controls: 0 for no effect and ±100 for the full control effect; nearly all actives have a fitted effect of over 60% in size
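Aggregate formation scored by laser-scanning cytometer (488 excitation, 500–530 emission) in lysed PC12 cells expressing Q103-GFP after 100 nM tebufenozide induction; library tested in dose series, with ATPLite reagent added in the multiplex.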
HTT ATP protect = protects HTT-Q103 PC12 cells, measured by ATP. 230,000 tested, 0.14% active. AID 1471. PC12 HTT-Q103 induced, cytoprotection, ATP luminescence, 40 h. Potency, µM (highest dose often 56.4 µM), without a hit: cytoprotection (ATP increase), most hits filed as activators; also: potency is read from the fitted curve at half-maximal effect; % of control where 0% means no effect; nearly all actives have a fitted effect of over 45% in size
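Rat PC12, Q103 Htt exon1-GFP fusion, ecdysone promoter; tebufenozide inducer 100 nM final; compound titration; qHTS, 1500 cells/well; ATPlite luminescent read.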
HPGD inh = blocks human HPGD enzyme activity | P15428 | purified HPGD, NADH fluorescence kinetic, PGE2 substrate | Potency, µM, for inactives: at the highest dose activity change, negative = inhibition, most hits filed as inhibitors | 150,000 tested, 4.3% active | AID 894; active = well fitted inhibition curve with a large enough effect, not every such curve was filed as active; inconclusive = small, poorly fitted or top-dose-only effect, or another doubt; inactive = no such curve, though single readings can be large or run the other way; also: potency is read from the fitted curve at half-maximal effect; % is scaled to controls: 0 for no effect and ±100 for the full control effect
Target sequence (P15428 whole entry, looked up): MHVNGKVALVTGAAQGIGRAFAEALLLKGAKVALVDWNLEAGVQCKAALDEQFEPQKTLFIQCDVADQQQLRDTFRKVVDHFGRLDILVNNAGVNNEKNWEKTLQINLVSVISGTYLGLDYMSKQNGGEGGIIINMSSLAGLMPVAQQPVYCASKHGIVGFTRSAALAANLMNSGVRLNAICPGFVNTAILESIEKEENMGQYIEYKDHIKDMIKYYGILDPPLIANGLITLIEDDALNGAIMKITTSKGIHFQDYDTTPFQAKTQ
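NADH formation kinetics: reaction with 30 uM PGE2 and 1 mM NAD+ (final), 20 nM enzyme, Tris-HCl pH 8 with Tween 20, after 15 min compound preincubation at room temperature. Fluorescence change, last versus first of five reads.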
PNC assembly inh = inhibitors of perinucleolar compartment assembly. PC3M PTB-GFP, PNC prevalence imaging, 16 h; active compounds read low. activity change (PNC), negative = inhibition, % at 10 µM. 140,000 tested, 3.1% active. AID 2417;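 active = readout at or below -70, meaning at least 70% loss of cells showing the perinucleolar compartment, a nuclear body marking cancer cells; inconclusive = readout between -30 and a set limit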;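 also: plate controls were DMSO wells for no effect and camptothecin positive control wells for full effect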
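Read-out is percentage of cells bearing a perinucleolar compartment, from automated 20x imaging of fixed, Hoechst-stained PC3M PTB-GFP cells. Cells were seeded 4 h, then exposed 16 h to compound (23 nl of library stock) in duplicate plates.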
* = called active by the depositor; i = inactive; ? = inconclusive; / = not tested or not shown; [ ] = remark or other dose. Unless noted, calls follow the shape of the dose curve; as a rule, active = well fitted curve in the direction sought with a large enough effect; inconclusive = small, poorly fitted or top-dose-only effect, or another doubt; inactive = no such curve, though single readings can be large; an effect the other way counts as inactive or inconclusive.

SMILES | ALDH1A1 block | CBFb RUNX1 block | HttQ103 aggreg | HTT ATP protect | HPGD inh | PNC assembly inh
Cc1cccc(OCCN2C(=O)C(=O)c3cc(C)ccc32)c1 | 0.63µM* | -6% | -1%[9.22 µM] | -53%[10 µM] | / | /
CC(Oc1ccccc1)C(=O)NC1CCN(Cc2ccccc2)CC1 (centres undefined) | 3% | 6% | -6% | 9%[10 µM] | -5% | -84*
Cc1ccc(OCCOc2ccc(Cl)cc2Cl)c([N+](=O)[O-])n1 | -6% | 0% | 15% | 9%[10 µM] | 32µM* | 71
CCOC(=O)c1c(NC(=O)CNCC(O)CO)sc(C)c1C (centres undefined) | -11% | 4% | 9% | -15%[10 µM] | -5% | 35
Cc1[nH]n(-c2ccccc2)c(=O)c1C(C[N+](=O)[O-])c1ccc(Cl)cc1 (centres undefined) | 20µM* | 2% | 19% | 1%[10 µM] | 28µM* | 13
O=C(CC1COc2ccccc2O1)NCc1ccccc1 (centres undefined) | -6% | 5% | 14% | -1% | -23% | 0
COc1cc(NC(=O)c2cccc(COCC(F)(F)C(F)F)c2)cc(OC)c1OC | 12% | 1% | -14% | 28%[10 µM] | -4% | -100*
COCCNC(=O)c1ccc2c(c1)nc(C)n2-c1cc(OC)c(OC)c(OC)c1 | 3% | 2% | -4% | -19% | 14µM* | 62
CC(C)(C)OC(=O)NC(NC(=O)OCC1c2ccccc2-c2ccccc21)C(=O)O (centres undefined) | / | -19% | / | / | / | /
COc1ccc(-n2cc(C(=O)O)c(=O)cc2C)cc1 | 3% | -6% | 0% | -49% | / | /
Cc1ccc(NC(=O)C(C)Sc2nnc(-c3cccnc3)n2-c2ccccc2)cc1 (centres undefined) | -10% | 2% | 9% | 20% | 14µM* | ?
CCN(CC)c1ccc(C(=O)O)cc1 | -6% | 9% | -9% | -6%[10 µM] | -6% | 10
CSCC[C@H](NC(=O)[C@H](CC(C)C)NC(=O)[C@H](Cc1c[nH]c2ccccc12)NC(=O)[C@H](CCC(N)=O)NC(=O)[C@@H](NC(=O)[C@H](Cc1ccccc1)NC(=O)[C@H](CC(=O)O)NC(=O)[C@H](CCC(N)=O)NC(=O)[C@H](C)NC(=O)[C@H](CCCNC(=N)N)NC(=O)[C@H](CCCNC(=N)N)NC(=O)[C@H](CO)NC(=O)[C@H](CC(=O)O)NC(=O)[C@H](CC(C)C)NC(=O)[C@H](Cc1ccc(O)cc1)NC(=O)[C@H](CCCCN)NC(=O)[C@H](CO)NC(=O)[C@H](Cc1ccc(O)cc1)NC(=O)[C@H](CC(=O)O)NC(=O)[C@H](CO)NC(=O)[C@@H](NC(=O)[C@H](Cc1ccccc1)NC(=O)[C@@H](NC(=O)CNC(=O)[C@H](CCC(N)=O)NC(=O)[C@H](CO)NC(=O)[C@@H](N)Cc1cnc[nH]1)[C@@H](C)O)[C@@H](C)O)C(C)C)C(=O)N[C@@H](CC(N)=O)C(=O)N[C@H](C(=O)O)[C@@H](C)O | / | 12% | / | / | / | /
CCOC(=O)Cc1cc(-c2ccc(F)cc2)nc2ccc3ccccc3c12 | -9% | 2% | ? | -5%[10 µM] | ? | 1
CCCCSc1nnc2c(n1)OC(C(=O)c1ccccc1)Nc1ccccc1-2 (centres undefined) | 20µM* | -5% | 4% | -34% | -17% | 18
COc1cc(C)c(C(C)C)cc1S(=O)(=O)N1CCN(C)CC1 | 14µM* | 2% | 14% | -7%[10 µM] | -15% | -27
Cc1c(Cl)cnn1CC(=O)NC1C(=O)N2C(C(=O)O)=C(CSc3nnnn3C)CSC12 (centres undefined) | -1% | -17% | -7% | 17% | / | /
N=C1C(c2nc3ccccc3s2)=C(O)CN1c1ccccc1 | i | 4% | -1%[9.22 µM] | -24%[10 µM] | / | /
CCOC(=O)O[C@]1(C(=O)OCCl)CC[C@@H]2[C@H]3CCC4=CC(=O)C=C[C@]4(C)[C@@H]3[C@@H](O)C[C@@]21C | / | / | 6% | -35% | / | /
O=C(NCCN1C(=O)C2C3C=CC(C3)C2C1=O)Nc1ccc(Br)cc1 (centres undefined) | 11µM* | 0% | 14% | -36% | -11% | ?
CCOc1ccc2nc(NC(=O)Cn3[nH]c(=O)c4ccccc4c3=O)sc2c1 | / | -5% | 0%[9.22 µM] | -4%[10 µM] | / | /
CC(=O)Nc1ccc(S(=O)(=O)NC2CCS(=O)(=O)C2)cc1Cl (centres undefined) | 5% | -5% | 6%[9.22 µM] | 18%[10 µM] | / | /
CCCCC1=CC2=C(c3ccco3)C(=O)C(C)(OC(=O)c3ccc(OC)cc3)C(=O)C2=CO1 (centres undefined) | 1% | -3% | / | -39% | -12% | /
Cc1ccc(S(=O)(=O)NCC(c2ccccc2)N2CCCCC2)cc1 (centres undefined) | -11% | 3% | -17%[9.22 µM] | 6%[10 µM] | / | /
CCCOC(=O)CSC1=C(C#N)C(c2ccc3c(c2)OCO3)CC(=O)N1 (centres undefined) | -2% | -3% | -7% | -5% | -9% | 16
SMILES | ALDH1A1 block | CBFb RUNX1 block | HttQ103 aggreg | HTT ATP protect | HPGD inh | PNC assembly inh
CC(C)OC(=O)c1cc2c(OC[C@@H](O)CNC(C)(C)C)cccc2[nH]1 | ? | 14%[21.7 µM] | / | -17% | -26% | /
CSc1nc2ccccc2n1Cc1c(Cl)cccc1Cl | 2% | 9% | 11µM* | -29% | -8% | 8
COC(=O)c1ccc(CSc2ncnc3c2nnn3-c2ccc(F)cc2)o1 | -13% | 2% | ? | -9% | 7.1µM* | -26
CN(c1ccccc1)c1ccc(/C=C/[N+](=O)[O-])cc1 | 8.9µM* | 2% | -5% | -32%[10 µM] | 32µM* | 7
N[C@@H]1C=CC=C(C(=O)O)C1 | / | / | / | 4%[1.9 µM] | / | /
Cc1ccc(C(=O)OCC(=O)Nc2ccc(N(C)C)cc2)cc1NC(=O)c1ccco1 | 12µM* | 1% | 13% | -9% | -17% | ?
O=C(O)c1ccccc1-c1ccccc1C(=O)NCc1cccc(C(F)(F)F)c1 | 6% | -1% | -14%[9.22 µM] | -13%[10 µM] | / | /
CCCCCCC1Cc2cc(OC)c(OC)cc2C(C(C(=O)OCC)C(=O)OCC)O1 (centres undefined) | 10%[13.5 µM] | 18%[13.1 µM] | / | -15%[10 µM] | / | /
COc1ccc(/C=N/n2c(-c3ccc(C)cc3)n[nH]c2=S)cc1OC | / | -6% | 15%[9.22 µM] | 7%[10 µM] | / | /
Cc1ccc(S(=O)(=O)N2CCCC(C(=O)NCc3ccccn3)C2)cc1 (centres undefined) | 3% | -9% | -3% | 8%[10 µM] | -19% | ?
Cc1ccc(C(=O)c2coc3c2C(=O)C(=O)c2ccccc2-3)cc1 | 20µM* | -13% | 9% | 15%[10 µM] | ? | 21
CC(=O)Nc1ccc(/C(C)=N/NS(=O)(=O)c2ccccc2)cc1 | ? | -1% | 13% | -6%[10 µM] | 1% | -30
Cc1ccc2nc(-c3ccc(NS(=O)(=O)c4ccc(F)c(F)c4)cc3)sc2c1 | ? | 17% | 2.8µM* | 11%[10 µM] | ? | -18
Cc1cccc(/C=C2/SC(=O)N(Cc3ccccc3Cl)C2=O)n1 | 3.2µM* | 5% | -2% | -22% | -13% | 22
CCCCNC(=O)/C=C1\Sc2ccccc2NC1=O | 14% | 4% | 5% | -10%[10 µM] | 18µM* | 35
O=C(CCCN1C(=O)c2cccc3cccc(c23)C1=O)N1CCN(c2ncccn2)CC1 | 28µM* | -5% | ? | -6% | / | /
O=C(NCO)c1cccnc1 | 13% | / | / | / | -9% | /
O=C(Nc1ccccn1)c1cc(-n2cnnc2)ccc1Cl | 6% | 5% | 13% | 11% | -1% | 22
CC(=O)N1CCC2(CCCN(c3ccc(-c4ccccc4)cc3)C2)CC1 | ? | / | / | 6% | ? | /
Oc1cc2c(cc1C(c1ccc(Cl)c(Cl)c1)N1CCCC1)OCO2 (centres undefined) | 0.79µM* | -22% | 19%[9.22 µM] | -47% | / | /
CCN(CC)CC(=O)Nc1cc(C)c2c(=O)oc3ccccc3c2n1 | / | / | / | -7% | / | /
C/C(Cl)=C/CSc1nc2c(c(=O)[nH]c(=O)n2C)n1C(C)C | ? | 2% | -4% | 1%[10 µM] | -12% | 24
COc1ccc(OC)c(-c2ccc(C(=O)O)o2)c1 | ? | -12%[89.1 µM] | / | / | ? | /
